The list is not random: actives were taken first. Their share in the collection is about 2.6%.
Cruzain noTriton: blocks cruzain activity in detergent-free assay; Potency, µM, for the others: max response, negative = inhibition, hits mostly inhibitors; P25779; AID 1476; purified cruzain, Z-FR-AMC fluorescence, no detergent; 2.3% of 200,000 active;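 further: plate controls were enzyme without inhibitor for no effect and buffer without enzyme for full effect; nearly all actives have a fitted effect of over 40% in size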
Target sequence (P25779 123-467 limits assumed): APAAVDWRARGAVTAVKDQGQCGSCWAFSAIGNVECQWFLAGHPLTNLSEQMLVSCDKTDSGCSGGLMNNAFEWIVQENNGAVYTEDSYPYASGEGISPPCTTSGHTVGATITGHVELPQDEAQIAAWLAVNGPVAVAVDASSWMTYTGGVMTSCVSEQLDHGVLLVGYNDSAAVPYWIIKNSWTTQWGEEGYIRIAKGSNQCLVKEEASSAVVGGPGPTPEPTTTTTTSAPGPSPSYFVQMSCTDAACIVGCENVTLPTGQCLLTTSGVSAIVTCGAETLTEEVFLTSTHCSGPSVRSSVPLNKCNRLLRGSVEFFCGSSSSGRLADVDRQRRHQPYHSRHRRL
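Detergent-free condition (0.00005% Triton X-100) in acetate buffer pH 5.5 with DTT. 1.5 nM enzyme and compound were pre-mixed 15 min, then 2 uM Z-FR-AMC substrate added; reaction progress from fluorescence change between first and third reads (60 s).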
Cruzain Triton: inhibitors of Trypanosoma cruzi cruzain with detergent; P25779; purified cruzain, Z-FR-AMC fluorescence, 0.01% Triton; Potency, µM, inactives show max response, negative = inhibition, usual class: inhibitors; 0.43% of 200,000 active; AID 1478;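 further: plate controls were neutral wells for no effect and buffer without enzyme for full effect; nearly all actives have a fitted effect of over 40% in size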
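Detergent-containing run (0.01% Triton X-100) in acetate buffer pH 5.5 with 5 mM DTT: enzyme at 1.5 nM final, 15 min compound preincubation at room temperature, then 2 uM Z-FR-AMC substrate. Activity taken as 60 s fluorescence increase at 360/450 nm.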
Starred values were filed as active, the others as inactive; u = inconclusive; ! = a repeat was not active. The call rests on the fitted dose curve; in most records, active means well fitted curve in the direction sought with a large enough effect; inconclusive means small, poorly fitted or top-dose-only effect, or another doubt; inactive means no such curve, though single readings can be large; an effect the other way counts as inactive or inconclusive. Potency means the concentration at half of the fitted maximal effect.

SMILES	Cruzain noTriton	Cruzain Triton
COc1ccc(-c2cc(=O)oc3cc(OCC(C)=O)ccc23)cc1	-6.5%	-5.5%
COc1ccc(CNC(=O)Cn2c(=O)c3cccn3c3cccnc32)cc1	-15.6%	-5.2%
Cc1ccccc1C(=O)NNC(=O)c1ccc(F)cc1	-0.5%	-1.5%
Cc1ccc(-n2c(=S)[nH]c3nc4c(cc3c2=O)COC(C)(C)C4)cc1	u	-3.4%
C/C=C/COC(=O)c1[nH]c2c(c1C)C(=O)CC(c1ccc(N(C)C)cc1)C2 (stereo not given)	31.6µM*	-2.9%
CCOC(=O)c1c(C)[nH]c(C(=O)COC(=O)CN2C(=O)C3CCCCC3C2=O)c1C (stereo not given)	23.7%	-9.4%
O=C(CSc1nnc2c3ccccc3c3ccccc3c2n1)Nc1ccccc1F	7.94µM*	-16.7%
Cc1cccc(N2CCN(C(=O)c3cccn3-c3nnc(N4CCCCC4)s3)CC2)c1C	-12.8%	-4.5%
CCCCOc1ccc(N2C(=O)CC(N(O)c3ccccc3)C2=O)cc1 (stereo not given)	20µM*	2.3%
CCCCCC(=O)Nc1nc(C)c(-c2csc(Nc3ccc(Cl)cc3)n2)s1	12.6µM*	-5.8%
Nc1ccccc1-c1ccccc1	1.5%	4.6%
O=C(CN1CCN(c2nc(-c3ccccc3)cs2)CC1)Nc1ccc2c(c1)OCO2	25.1µM*	2.4%
COC(=O)[C@@H]1C[C@@H]2CC[C@@H](O)C[C@@H]2N1CC1CCCCC1	2.8%	-0.2%
COC(=O)c1cccc(C23CC4(C2)[C@H](CN(Cc2ccc(C(F)(F)F)cc2)[C@@H]4c2ccccc2)C3c2ccccc2)c1 (stereo not given in full)	-29.5%	0.2%
O=C(O)c1cccc(Cn2c(Cl)c(/C=N/NC(=O)c3ccccc3)sc2=O)c1	-16.2%	-3.1%
COc1cccc(NC(=S)/C(=C(\[O-])c2ccc(C)c([N+](=O)[O-])c2)[n+]2ccccc2)c1	25.1µM*	-9.8%
Nn1c(SCC(=O)NC2CCCCC2)nnc1-c1ccc(Cl)cc1	-0.8%	0.1%
O=C(Nc1ccccc1)C1CCN(S(=O)(=O)c2ccc3[nH]c4c(c3c2)CCCCC4)CC1	15.8µM*	-1.7%
CN(C)c1ccc(C(CNS(=O)(=O)c2ccccc2)N2CCc3ccccc32)cc1 (stereo not given)	15.8µM*	-2.3%
Nc1nc(SCc2ccc(Cl)cc2Cl)nc2nc3c(cc12)CCCC3	12.6µM*	14.1µM*
CCOP(=O)(OCC)C(NC(=O)c1ccc(Cl)cc1)=C(Cl)Cl	5.4%	2.2%
CCCCN(CC)C(=O)c1cc2c(=O)n3cccc(C)c3nc2n1C	15.1%	-0.6%
O=C(CN1CCOCC1)Nc1nc(-c2ccc3c(c2)CCN3S(=O)(=O)c2ccccc2)cs1	u	-1.1%
Cc1cc(C=C2C(=O)c3ccccc3C2=O)c(C)n1-c1ccccc1	u	-4.0%
COc1cccc(/C=C/C(=O)OCC(=O)Nc2ccccc2Sc2ccccc2)c1	-26.6%	-5.3%
SMILES	Cruzain noTriton	Cruzain Triton
CCOc1ccccc1NC(=O)c1ccc2c(c1)CCN2S(C)(=O)=O	0.2%	0.4%
Cc1nn(C)c2c1c(-c1ccccc1)cc(=O)n2CC(=O)NC(C)(C)C	u	-3.6%
CCOC(=O)c1cc(-c2ccccc2)sc1NC(=O)CC	1.2%	-8.7%
CCN(CC)CCn1c2ccc(F)cc2c2nc(C)sc21	-7.4%	-0.1%
COc1ccccc1CNc1ccnc(-c2ccoc2)n1	-1.6%	-1.9%
CCn1cc(C(=O)OCC(=O)Nc2cc(OC)cc(OC)c2)c(=O)c2ccc(C)nc21	4.7%	-3.0%
CCOC(=O)c1c(-c2ccc(F)cc2)csc1NC(=O)c1c(-c2ccccc2)noc1C	-48.9%	-5.4%
Cc1cccc(NC(=O)/C(=C\c2ccc([N+](=O)[O-])o2)NC(=O)c2ccc(Cl)cc2)c1	-20.1%	-2.8%
NC(=O)C1=CN(C2OC(COP(=O)(O)OP(=O)(O)OC[C@H]3O[C@@H](n4cnc5c(N)ncnc54)[C@H](OP(=O)(O)O)[C@H]3O)C(O)C2O)C=CC1 (stereo not given in full)	6.7%	-3.2%
O=C(Nc1nc(-c2ccccc2)cs1)C1CCCN(S(=O)(=O)c2cccc([N+](=O)[O-])c2)C1 (stereo not given)	7.94µM*	-3.9%
COc1ccc(-c2nc3cnc(N4CCN(C)CC4)nc3n(Cc3ccc(F)cc3)c2=O)cc1	4.6%	-1.4%
CCOC(=O)c1c(NC(=O)c2cc3n(n2)C(C(F)(F)F)CC(c2cccs2)N3)sc(C)c1C (stereo not given)	6.31µM*	-5.9%
Cc1cc(C(=O)COc2cccc(-n3cnnn3)c2)c(C)n1-c1ccccc1	20µM*	-6.7%
COc1ccc2c(c1)Cc1sc(NC(=O)c3cccc(Cl)c3)nc1-2	9.0%	-0.3%
CCCC(=O)Nc1cc(-c2nnc3c4ccccc4c(C)nn23)ccc1C	10.9%	-0.3%
COc1ccc(C2=C(Nc3ccc(Br)c(C)c3)c3ccccc3C2=O)cc1	-29.4%	-4.9%
N[C@@H](Cc1cc(I)c(Oc2ccc(O)c(I)c2)c(I)c1)C(=O)O	12.6µM*!	u
O=C1S/C(=C\c2ccccc2)C(=O)N1CC(O)Cn1c2ccccc2c2ccccc21 (stereo not given)	31.6µM*	-3.8%
CC(C)OC(=O)c1c(NC(=O)c2cnn3c2NC(c2ccccc2)CC3C(F)(F)F)sc2c1CCCC2 (stereo not given)	u	3.4%
Cc1cccc(N2CCN(C(=O)c3cc4c(=O)[nH]c5ccc(C)cc5c4s3)CC2C)c1 (stereo not given)	-9.1%	2.0%
CCOC(=O)c1sc(NC(=O)Nc2ccc(Cl)cc2)cc1C	-7.6%	-1.6%
CCOC(=O)c1cc2c(=O)n3cccc(C)c3nc2n(Cc2ccco2)c1=NC(=O)c1cccnc1	u	-8.9%
CCCc1cc(=O)[nH]c(SCc2nc(-c3ccc(OC)cc3)no2)n1	-27.7%	-1.4%
CN1CCN(c2ncc3nc(-c4ccc(Cl)cc4)c(=O)n(CCC#N)c3n2)CC1	u	-28.0%
CCOC(=O)c1c(-c2ccc(C)cc2)csc1NC(=O)C1CC=CCC1C(=O)O (stereo not given)	u	-6.5%
SMILES	Cruzain noTriton	Cruzain Triton
CCOC(=O)c1c(-c2ccc(Br)cc2)csc1NC(=O)c1ccc(F)cc1	-12.2%	-2.4%
CCCOc1ccc(C2=NC(c3ccc(F)cc3)=Nc3ccc(OC)cc3N2)cc1	10µM*	-3.9%
O=C(Nc1nc2ccccc2s1)c1cc2c(s1)-c1ccccc1OC2	12.6µM*	-1.2%
CCNC(=O)COC(=O)CNC(=O)c1cc(Cl)cc([N+](=O)[O-])c1	7.94µM*	7.94µM*
COc1ccc(/C=N/NC(=O)c2nn(-c3ccc(Cl)cc3)c(=O)c3c(N)scc23)cc1	12.6µM*	-6.0%
O=C(CSc1nnc(-c2ccc(Cl)cc2)o1)N1CCN(c2ccccc2)CC1	15.8µM*	-6.7%
Cc1cccc(NC(=S)N(Cc2cccs2)Cc2cc3cc(C)cc(C)c3[nH]c2=O)c1	25.1µM*	-2.9%
O=S(=O)(Nc1nc2ccccc2nc1N1CCc2ccccc2C1)c1ccc(Br)cc1	7.94µM*	-4.3%
O=C(Nc1ncc(S(=O)(=O)c2ccc([N+](=O)[O-])cc2)s1)c1cccc2ccccc12	12.6µM*	-4.1%
Cc1ccccc1OCC(=O)N/N=C/c1cc2ccccc2nc1Cl	1.4%	-0.7%
C/C(=N\N=C(/N)SC1CC(=O)N(c2ccc(Br)cc2)C1=O)c1cccs1 (stereo not given)	u	-7.6%
Cc1ccc(S(=O)(=O)c2nc(-c3ccco3)oc2SCC(=O)c2ccc(Cl)cc2)cc1	u	-8.3%
C=CCN(CC=C)S(=O)(=O)c1ccc2nsnc2c1	-0.6%	-3.3%
O=[n+]1c2c(n([O-])c3ccccc31)CCCC2	-5.5%	-0.9%
